The text below walks through data of publication PMC11006913.

Positions count from the first letter of the chain named.

Some targets named below: VAX1 (Homo sapiens, UniProt Q5SQQ9 86-172, T142I); HOXB9 (Homo sapiens, UniProt P17482 171-250, T197M); PRRX1 (Homo sapiens, UniProt P54821 80-166, F113S); HOXA4 (Homo sapiens, UniProt Q00056 201-287, W262F).
Assay in all cases: PBM; 200 nM protein, PBS
Holding throughout (conditions): dsDNA, one strand shown

Experiment [1] concerns the target HESX1 (Homo sapiens, UniProt Q9UBX0 95-180, R109Q).
For experiment [2], the target named is HESX1 (Homo sapiens, UniProt Q9UBX0 95-180, P111T).
HESX1 (Homo sapiens, UniProt Q9UBX0 95-180, P111T), sequence (Q9UBX0 95-180 P111T): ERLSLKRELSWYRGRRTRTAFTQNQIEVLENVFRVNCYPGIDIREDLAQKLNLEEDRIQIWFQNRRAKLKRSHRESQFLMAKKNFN
The target of experiment [3] is CRX (Homo sapiens, UniProt O43186 26-111).
CRX (Homo sapiens, UniProt O43186 26-111), sequence (O43186 26-111): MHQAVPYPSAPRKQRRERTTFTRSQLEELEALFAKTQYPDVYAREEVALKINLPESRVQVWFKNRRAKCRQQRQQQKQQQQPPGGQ
Experiment [4] has as its target CRX (Homo sapiens, UniProt O43186 26-111, E42D).
In experiment [5] the target is CRX (Homo sapiens, UniProt O43186 26-111, R41L).
CRX (Homo sapiens, UniProt O43186 26-111, R41L), sequence (O43186 26-111 R41L): as the sequence (O43186 26-111) above, with R16L counted along it
Experiment [6] concerns the target ALX4 (Homo sapiens, UniProt Q9H161 200-286).
The target in experiment [7] is T1, PAX4 (Homo sapiens, UniProt O43316 9-242, R200K).
T1 sequence: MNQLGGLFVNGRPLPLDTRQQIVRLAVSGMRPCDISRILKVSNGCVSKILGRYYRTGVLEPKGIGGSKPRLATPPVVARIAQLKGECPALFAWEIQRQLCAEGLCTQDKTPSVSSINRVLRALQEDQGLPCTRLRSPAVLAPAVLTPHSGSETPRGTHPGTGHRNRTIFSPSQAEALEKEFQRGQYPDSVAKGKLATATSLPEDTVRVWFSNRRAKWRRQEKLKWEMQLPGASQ

Experiment [8] deals with ALX4 (Homo sapiens, UniProt Q9H161 200-286, Q225E).
ALX4 (Homo sapiens, UniProt Q9H161 200-286, Q225E), sequence (Q9H161 200-286 Q225E): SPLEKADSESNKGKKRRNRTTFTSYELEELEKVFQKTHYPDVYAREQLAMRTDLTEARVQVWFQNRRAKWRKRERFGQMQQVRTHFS
For experiment [9], the target named is ALX3 (Homo sapiens, UniProt O95076 139-225, N203Q).
ALX3 (Homo sapiens, UniProt O95076 139-225, N203Q), sequence (O95076 139-225 N203Q): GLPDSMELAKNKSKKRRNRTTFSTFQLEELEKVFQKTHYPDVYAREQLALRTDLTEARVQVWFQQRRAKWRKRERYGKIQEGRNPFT
Experiment [10] concerns the target T2, PAX4 (Homo sapiens, UniProt O43316 9-242, R200Q).
T2 sequence: T1 sequence with K192Q

The target in experiment [11] is T3, PAX4 (Homo sapiens, UniProt O43316 9-242, F177V).
T3 sequence: T1 sequence with F169V, K192R

Experiment [12] has as its target ALX3 (Homo sapiens, UniProt O95076 139-225).
Experiment [13] deals with T4, PAX4 (Homo sapiens, UniProt O43316 9-242, F177Y).
T4 sequence: T1 sequence with F169Y, K192R

For experiment [14], the target named is ALX3 (Homo sapiens, UniProt O95076 139-225, L168Q).
ALX3 (Homo sapiens, UniProt O95076 139-225, L168Q), sequence (O95076 139-225 L168Q): as the sequence (O95076 139-225 N203Q) above, with L30Q, Q65N counted along it
Experiment [15] deals with ALX3 (Homo sapiens, UniProt O95076 139-225, L168V).
ALX3 (Homo sapiens, UniProt O95076 139-225, L168V), sequence (O95076 139-225 L168V): as the sequence (O95076 139-225 N203Q) above, with L30V, Q65N counted along it
Experiment [16] addresses ALX3 (Homo sapiens, UniProt O95076 139-225, N203S).

HOXB9, sequence (P17482 171-250 T197M): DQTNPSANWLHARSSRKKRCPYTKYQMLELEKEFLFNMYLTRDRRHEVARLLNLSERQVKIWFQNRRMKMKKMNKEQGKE
VAX1, sequence (Q5SQQ9 86-172 T142I): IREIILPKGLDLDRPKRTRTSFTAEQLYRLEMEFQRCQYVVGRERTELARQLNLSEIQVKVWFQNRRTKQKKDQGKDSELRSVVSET
CRX (Homo sapiens, UniProt O43186 26-111, E42D), sequence (O43186 26-111 E42D): as the sequence (O43186 26-111) above, with E17D counted along it
HESX1 (Homo sapiens, UniProt Q9UBX0 95-180, R109Q), sequence (Q9UBX0 95-180 R109Q): as the sequence (Q9UBX0 95-180 P111T) above, with R15Q, T17P counted along it
ALX3 (Homo sapiens, UniProt O95076 139-225), sequence (O95076 139-225): as the sequence (O95076 139-225 N203Q) above, with Q65N counted along it
ALX4 (Homo sapiens, UniProt Q9H161 200-286), sequence (Q9H161 200-286): as the sequence (Q9H161 200-286 Q225E) above, with E26Q counted along it
HOXA4, sequence (Q00056 201-287 W262F): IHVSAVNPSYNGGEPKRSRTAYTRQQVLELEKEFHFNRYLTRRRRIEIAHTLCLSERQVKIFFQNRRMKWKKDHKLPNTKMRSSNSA
ALX3 (Homo sapiens, UniProt O95076 139-225, N203S), sequence (O95076 139-225 N203S): as the sequence (O95076 139-225 N203Q) above, with Q65S counted along it
PRRX1, sequence (P54821 80-166 F113S): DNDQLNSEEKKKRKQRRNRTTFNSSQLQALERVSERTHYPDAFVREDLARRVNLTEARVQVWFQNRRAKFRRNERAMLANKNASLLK

As to ACGGCGGC, the binding signal in the experiment with VAX1 is 7.25 upbm affinity estimate (log intensity, higher = more binding, comparable within an allelic series).

Regarding CTTCCGTC, the binding signal with HESX1 [1] was 6.56 upbm affinity estimate (log intensity, higher = more binding, comparable within an allelic series); in the experiment with HESX1 [2], 6.55 upbm affinity estimate (log intensity, higher = more binding, comparable within an allelic series).

As to CCGGCGCG, the binding signal was 8.33 upbm affinity estimate (log intensity, higher = more binding, comparable within an allelic series) in the experiment with CRX [3]; 8.4 upbm affinity estimate (log intensity, higher = more binding, comparable within an allelic series) with CRX [4]; 8.36 upbm affinity estimate (log intensity, higher = more binding, comparable within an allelic series) with CRX [5].

In the case of CGGGCTCC, the binding signal with HOXB9 was 8.02 upbm affinity estimate (log intensity, higher = more binding, comparable within an allelic series); with ALX4 [6], 7.48 upbm affinity estimate (log intensity, higher = more binding, comparable within an allelic series); in the experiment with PAX4 [7], 8.72 upbm affinity estimate (log intensity, higher = more binding, comparable within an allelic series); in the experiment with PRRX1, 8.95 upbm affinity estimate (log intensity, higher = more binding, comparable within an allelic series); with ALX4 [8], 7.51 upbm affinity estimate (log intensity, higher = more binding, comparable within an allelic series); with ALX3 [9], 7.6 upbm affinity estimate (log intensity, higher = more binding, comparable within an allelic series). Further, the binding signal was 9.02 upbm affinity estimate (log intensity, higher = more binding, comparable within an allelic series) with PAX4 [10]; 8.99 upbm affinity estimate (log intensity, higher = more binding, comparable within an allelic series) with PAX4 [11]; 7.17 upbm affinity estimate (log intensity, higher = more binding, comparable within an allelic series) with ALX3 [12]; 8.93 upbm affinity estimate (log intensity, higher = more binding, comparable within an allelic series) with PAX4 [13]; 7.45 upbm affinity estimate (log intensity, higher = more binding, comparable within an allelic series) with ALX3 [14]; 7.45 upbm affinity estimate (log intensity, higher = more binding, comparable within an allelic series) with ALX3 [15]. Also, the binding signal with VAX1 was 6.61 upbm affinity estimate (log intensity, higher = more binding, comparable within an allelic series); in the experiment with HOXA4 it was 9.68 upbm affinity estimate (log intensity, higher = more binding, comparable within an allelic series); with ALX3 [16], 7.54 upbm affinity estimate (log intensity, higher = more binding, comparable within an allelic series).

Regarding CCCGGCGG, the binding signal with ALX4 [6] is 7.89 upbm affinity estimate (log intensity, higher = more binding, comparable within an allelic series); with ALX4 [8], 8.11 upbm affinity estimate (log intensity, higher = more binding, comparable within an allelic series).

Consider CGGACCCG, for which the binding signal was 8.38 upbm affinity estimate (log intensity, higher = more binding, comparable within an allelic series) with CRX [3]; 8.29 upbm affinity estimate (log intensity, higher = more binding, comparable within an allelic series) with CRX [4]; 8.36 upbm affinity estimate (log intensity, higher = more binding, comparable within an allelic series) with CRX [5].

As to ACGGCTGG, the binding signal in the experiment with PAX4 [7] is 9.35 upbm affinity estimate (log intensity, higher = more binding, comparable within an allelic series); with PAX4 [10], 9.48 upbm affinity estimate (log intensity, higher = more binding, comparable within an allelic series); with PAX4 [11], 9.33 upbm affinity estimate (log intensity, higher = more binding, comparable within an allelic series); in the experiment with PAX4 [13], 9.33 upbm affinity estimate (log intensity, higher = more binding, comparable within an allelic series).

With AATTAGCT, the binding signal was 13.6 upbm affinity estimate (log intensity, higher = more binding, comparable within an allelic series) with ALX4 [6]; 11.7 upbm affinity estimate (log intensity, higher = more binding, comparable within an allelic series) with PAX4 [7]; 11.1 upbm affinity estimate (log intensity, higher = more binding, comparable within an allelic series) with PRRX1; 12.7 upbm affinity estimate (log intensity, higher = more binding, comparable within an allelic series) in the experiment with ALX4 [8]; 8.34 upbm affinity estimate (log intensity, higher = more binding, comparable within an allelic series) in the experiment with ALX3 [9]; 11.9 upbm affinity estimate (log intensity, higher = more binding, comparable within an allelic series) with PAX4 [10]. In addition, the binding signal in the experiment with PAX4 [11] was 10.4 upbm affinity estimate (log intensity, higher = more binding, comparable within an allelic series); with ALX3 [12], 12.2 upbm affinity estimate (log intensity, higher = more binding, comparable within an allelic series); in the experiment with PAX4 [13], 10.9 upbm affinity estimate (log intensity, higher = more binding, comparable within an allelic series); in the experiment with HESX1 [1], 8.93 upbm affinity estimate (log intensity, higher = more binding, comparable within an allelic series); with ALX3 [14] it was 10.3 upbm affinity estimate (log intensity, higher = more binding, comparable within an allelic series); with HESX1 [2], 10.4 upbm affinity estimate (log intensity, higher = more binding, comparable within an allelic series). For the same sequence, the binding signal in the experiment with ALX3 [15] was 9.87 upbm affinity estimate (log intensity, higher = more binding, comparable within an allelic series); with HOXA4, 11.5 upbm affinity estimate (log intensity, higher = more binding, comparable within an allelic series); with ALX3 [16], 8.56 upbm affinity estimate (log intensity, higher = more binding, comparable within an allelic series).

Consider CGGTCCAA, for which the binding signal in the experiment with CRX [3] is 8.48 upbm affinity estimate (log intensity, higher = more binding, comparable within an allelic series); with CRX [4] it was 8.43 upbm affinity estimate (log intensity, higher = more binding, comparable within an allelic series); with CRX [5], 8.25 upbm affinity estimate (log intensity, higher = more binding, comparable within an allelic series).

Consider CGCCCGAG, for which the binding signal with HOXB9 is 8.29 upbm affinity estimate (log intensity, higher = more binding, comparable within an allelic series).

For the sequence ACGCGCAG, in the experiment with PRRX1, the binding signal is 9.07 upbm affinity estimate (log intensity, higher = more binding, comparable within an allelic series).

Turning to CCGCGTCG, the binding signal in the experiment with HESX1 [1] is 6.5 upbm affinity estimate (log intensity, higher = more binding, comparable within an allelic series); with HESX1 [2] it was 6.49 upbm affinity estimate (log intensity, higher = more binding, comparable within an allelic series).

Consider ATTACGTA, for which the binding signal with CRX [3] is 10.5 upbm affinity estimate (log intensity, higher = more binding, comparable within an allelic series); in the experiment with CRX [4], 10.4 upbm affinity estimate (log intensity, higher = more binding, comparable within an allelic series); with CRX [5], 10.2 upbm affinity estimate (log intensity, higher = more binding, comparable within an allelic series).

For CCAGCGCG, the binding signal with HESX1 [1] is 6.45 upbm affinity estimate (log intensity, higher = more binding, comparable within an allelic series); with HESX1 [2], 6.49 upbm affinity estimate (log intensity, higher = more binding, comparable within an allelic series).

For CTAATTGC, the binding signal with ALX4 [6] is 13.6 upbm affinity estimate (log intensity, higher = more binding, comparable within an allelic series); with ALX4 [8], 12.8 upbm affinity estimate (log intensity, higher = more binding, comparable within an allelic series); with ALX3 [9] it was 8.22 upbm affinity estimate (log intensity, higher = more binding, comparable within an allelic series); with ALX3 [12], 12.3 upbm affinity estimate (log intensity, higher = more binding, comparable within an allelic series); with HESX1 [1] it was 8.98 upbm affinity estimate (log intensity, higher = more binding, comparable within an allelic series); with ALX3 [14], 10.3 upbm affinity estimate (log intensity, higher = more binding, comparable within an allelic series). In addition, the binding signal was 10.9 upbm affinity estimate (log intensity, higher = more binding, comparable within an allelic series) in the experiment with HESX1 [2]; 9.7 upbm affinity estimate (log intensity, higher = more binding, comparable within an allelic series) with ALX3 [15]; 12.9 upbm affinity estimate (log intensity, higher = more binding, comparable within an allelic series) with VAX1; 11.4 upbm affinity estimate (log intensity, higher = more binding, comparable within an allelic series) with HOXA4; 8.29 upbm affinity estimate (log intensity, higher = more binding, comparable within an allelic series) in the experiment with ALX3 [16].

As for CGAACGCC, the binding signal in the experiment with CRX [3] was 7.92 upbm affinity estimate (log intensity, higher = more binding, comparable within an allelic series); in the experiment with CRX [4], 8.15 upbm affinity estimate (log intensity, higher = more binding, comparable within an allelic series); in the experiment with CRX [5], 8.11 upbm affinity estimate (log intensity, higher = more binding, comparable within an allelic series).

ACCCGGGC: the binding signal with PAX4 [7] is 9.17 upbm affinity estimate (log intensity, higher = more binding, comparable within an allelic series); in the experiment with PAX4 [10], 9.34 upbm affinity estimate (log intensity, higher = more binding, comparable within an allelic series); in the experiment with PAX4 [11], 9.22 upbm affinity estimate (log intensity, higher = more binding, comparable within an allelic series); in the experiment with PAX4 [13] it was 9.24 upbm affinity estimate (log intensity, higher = more binding, comparable within an allelic series).

As for CCGGAGCC, in the experiment with HOXA4, the binding signal is 9.84 upbm affinity estimate (log intensity, higher = more binding, comparable within an allelic series).

In the case of CACGCGTG, the binding signal in the experiment with PRRX1 is 9.36 upbm affinity estimate (log intensity, higher = more binding, comparable within an allelic series).

On to CATGCGCC, for which the binding signal with HOXB9 is 8.7 upbm affinity estimate (log intensity, higher = more binding, comparable within an allelic series).

CCGGTGGC: the binding signal with VAX1 was 7.45 upbm affinity estimate (log intensity, higher = more binding, comparable within an allelic series).

Turning to GCGACGCC, the binding signal with VAX1 was 7.24 upbm affinity estimate (log intensity, higher = more binding, comparable within an allelic series).

On to CGTGCACG, for which the binding signal is 8.83 upbm affinity estimate (log intensity, higher = more binding, comparable within an allelic series) with HOXB9 and 9.62 upbm affinity estimate (log intensity, higher = more binding, comparable within an allelic series) in the experiment with PRRX1.

Consider CCAGCCAG, for which the binding signal with HOXB9 is 8.47 upbm affinity estimate (log intensity, higher = more binding, comparable within an allelic series).

Consider CACGGGCC, for which the binding signal in the experiment with ALX3 [9] is 7.64 upbm affinity estimate (log intensity, higher = more binding, comparable within an allelic series); in the experiment with ALX3 [12] it was 7.66 upbm affinity estimate (log intensity, higher = more binding, comparable within an allelic series); with ALX3 [14] it was 7.64 upbm affinity estimate (log intensity, higher = more binding, comparable within an allelic series); in the experiment with ALX3 [15], 7.58 upbm affinity estimate (log intensity, higher = more binding, comparable within an allelic series); in the experiment with ALX3 [16], 7.68 upbm affinity estimate (log intensity, higher = more binding, comparable within an allelic series).

On to CGGTCGGC, for which the binding signal was 8.27 upbm affinity estimate (log intensity, higher = more binding, comparable within an allelic series) with ALX4 [6]; 7.99 upbm affinity estimate (log intensity, higher = more binding, comparable within an allelic series) with ALX4 [8]; 7.66 upbm affinity estimate (log intensity, higher = more binding, comparable within an allelic series) in the experiment with ALX3 [9]; 7.68 upbm affinity estimate (log intensity, higher = more binding, comparable within an allelic series) in the experiment with ALX3 [12]; 7.79 upbm affinity estimate (log intensity, higher = more binding, comparable within an allelic series) in the experiment with ALX3 [14]; 7.75 upbm affinity estimate (log intensity, higher = more binding, comparable within an allelic series) with ALX3 [15]. Moreover, in the experiment with ALX3 [16], the binding signal is 7.69 upbm affinity estimate (log intensity, higher = more binding, comparable within an allelic series).
